E coli growth-1 – E. coli V3065 growth inhibition, primary screen, counter-screen for AddAB inhibitor project, absorbance, OD600; 18 h; inhibition, % at 11.9 µM; actives 0.27% (n = 330,000); AID 449728, 2010;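 active means inhibition above the campaign's mean inhibition across all tested compounds plus 3 SD, cut at about 9.9% in these data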;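 further: uninfected addAB+ strain grown without phage in ampicillin broth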
E coli growth-2 – E. coli growth inhibition, primary screen, OD600; Escherichia coli growth, 23 h; hits give low values; OD600 absorbance (concentration not given with the values); actives 0.21% (n = 330,000); AID 1053175, 2014;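 active means OD600 absorbance below the run mean of sample wells minus 3.6 SD, in any replicate, cut at about 0.56 in these data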
phage Ecoli inh – growth loss of phage-infected E. coli, primary screen, RecBCD inhibitor project, absorbance, with phage, HTS | inhibition, % at 11.9 µM | actives 0.26% (n = 360,000) | AID 651602, 2012; in the data active means inhibition above about 11%
AddAB inh – growth inhibition of E. coli expressing H. pylori AddAB, primary screen, AddAB inhibitor project, absorbance; inhibition, % at 11.9 µM; actives 0.29% (n = 330,000); AID 435030, 2010; in the data active means inhibition above about 12%
Tat transport – E. coli Tat export inhibitors, primary screen, MC4100, TorA-mCherry reporter, fluorescence, single point; AID 488895, 2010; actives 0.036% (n = 340,000); inhibition, % at 10 µM;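 active means mean replicate inhibition at least 50% and at least half of replicates individually reaching 50%; inconclusive means only one of the two criteria met; inactive means neither criterion met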;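 further: exported cargo escapes ClpAP degradation while cytoplasmic cargo is degraded and loses fluorescence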
Each line names hits and unclear results; the compound was inactive in the other large screens. A selection: hits, their analogues and other compounds. The true share with any hit is near 0.51%.

CCCCc1ccc(NC(=O)CSc2nc3ncccc3[nH]2)cc1	none
O=C(CC(=NNC(=O)c1ccccc1Br)C(F)(F)F)c1cccs1	none (no result: E coli growth-1, phage Ecoli inh, AddAB inh, Tat transport)
CC(=NNc1cc(N2CCOCC2)ncn1)c1cccc([N+](=O)[O-])c1	none (no result: E coli growth-1, phage Ecoli inh, AddAB inh, Tat transport)
COc1ccccc1C(=O)Nc1ccc(S(=O)(=O)Nc2nccs2)cc1	none
Oc1ccc(Cl)c2cccnc12	E coli growth-2 0.29 (no result: E coli growth-1, AddAB inh)
O=C(CSc1nnc(-c2ccccc2)n1-c1ccc(Cl)cc1)N/N=C/c1ccco1	E coli growth-1 11 (no result: E coli growth-2)
COc1ccc(Cl)cc1C(=O)Nc1ccc(NC(C)=O)cc1	none
O=[N+]([O-])c1nn(-c2ccc3c(c2)OCCO3)n(O)c1=NCCCO	E coli growth-1 14
O=Cc1ccc(O)c2ncccc12	E coli growth-2 0.093 (no result: E coli growth-1, phage Ecoli inh, AddAB inh)
C[n+]1ccn(CC(=O)c2cccs2)c1	none
Cc1cc(C(=O)N/N=C/c2ccc(O)c(O)c2O)c(C)n1-c1ccccc1	phage Ecoli inh 20 (no result: E coli growth-1, E coli growth-2, AddAB inh)
Cc1nc(N)c(Cc2ccc(Cl)cc2Cl)c(N)n1	E coli growth-2 0.481
CC1CCCCC1NC(=O)C1CCN(S(=O)(=O)c2ccc(-n3cnnn3)cc2)CC1 (stereo not given)	E coli growth-1 38
O=C(Nc1nnc(-c2ccco2)o1)c1ccc(Cl)cc1	E coli growth-2 0.44
CCCc1cc(=O)[nH]c(N=C(NC(=O)c2ccccc2)Nc2ccc3c(c2)OCCO3)n1	none (no result: E coli growth-1, phage Ecoli inh, AddAB inh, Tat transport)
O=C(O)CCCCCN1C(=O)C(=Cc2ccncc2)SC1=S	none (no result: E coli growth-1, phage Ecoli inh, AddAB inh, Tat transport)
CC(=NNC(=S)Nc1cccc(C)c1)c1cccc(N)c1	none (no result: E coli growth-1, phage Ecoli inh, AddAB inh, Tat transport)
C=CCc1cccc(/C=N/NC(=O)CNc2cccc3ccccc23)c1O	none (no result: E coli growth-2)
C=CCOc1cccc(C(=O)N2CCCC(CCC(=O)NCc3ccccc3F)C2)c1 (stereo not given)	Tat transport 50.5
CC(C)S(=O)(=O)c1csc(NC(=O)Nc2ccc(Cl)cc2)c1	E coli growth-2 0.474
COC(=O)Oc1ccc(C=NNS(=O)(=O)c2ccccc2)cc1OC	none (no result: E coli growth-1, phage Ecoli inh, AddAB inh, Tat transport)
O=C(NN=C/C(Br)=C\c1ccccc1)c1ccc2nc[nH]c2c1	none (no result: E coli growth-1, phage Ecoli inh, AddAB inh, Tat transport)
CC(=O)Nc1ccc(S(=O)(=O)N2CCN(c3cc(C(F)(F)F)ccn3)CC2)cc1	E coli growth-2 0.11
N=c1n(Cc2ccccc2)c2ccccc2n1CC(O)COc1ccc(Cl)cc1Cl (stereo not given)	E coli growth-2 0.504 (no result: E coli growth-1, AddAB inh)
CC1(C)Cc2ccccc2C(NN=Cc2cccc(F)c2)=N1	none (no result: E coli growth-1, phage Ecoli inh, AddAB inh, Tat transport)
CON=C(C(=O)NC1C(=O)N2C(C(=O)O)=C(COC(C)=O)CSC12)c1csc(N)n1 (stereo not given)	E coli growth-2 0.063 (no result: E coli growth-1, phage Ecoli inh, AddAB inh, Tat transport)
COc1ccc2nc(C)cc(NN=Cc3ccccc3)c2c1	E coli growth-2 0.439 (no result: E coli growth-1, phage Ecoli inh, AddAB inh, Tat transport)
COc1cccc(C=NNC(=O)c2cccs2)c1	none (no result: E coli growth-1, phage Ecoli inh, AddAB inh, Tat transport)
CCCOc1ccc(/C=N/NC(=S)Nc2ccccc2[N+](=O)[O-])c(O)c1	E coli growth-1 11 (no result: E coli growth-2, Tat transport)
O=C(CON=Cc1ccc(OC(F)F)cc1)NC1CCCCCC1	none (no result: E coli growth-1, phage Ecoli inh, AddAB inh, Tat transport)
CCOc1ccc2[nH]c3c(NCCN(C)C)ncnc3c2c1	none
CCCCCCCCCCCCCCCC(=O)OC(CC(=O)O)C[N+](C)(C)C (stereo not given)	Tat transport 54
O=C(CNC(=S)N(CCCN1CCOCC1)Cc1cccs1)NCCN1CCOCC1	none
CC(C)(C)OC(=O)C(CCCCN)NC(=O)c1nc[nH]c1C(=O)NC(CCCCN)C(=O)OC(C)(C)C (stereo not given)	none (no result: E coli growth-1, phage Ecoli inh, AddAB inh, Tat transport)
Fc1ccc(Nc2nc(NCc3ccco3)c3ccccc3n2)cc1	E coli growth-2 0.364
O=[N+]([O-])c1ccc(NC(=S)NCCc2ccc(F)cc2)cc1	E coli growth-2 0.461
Cc1cnnn1-c1ccc(C(=O)CCl)cc1	E coli growth-2 0.508
COc1ccc(C=NNc2cc(N3CCOCC3)ncn2)c(OC)c1	none (no result: E coli growth-1, phage Ecoli inh, AddAB inh, Tat transport)
c1ccc(CNc2nc(NCc3ccccc3)c3ccccc3n2)cc1	E coli growth-2 0.439 (no result: phage Ecoli inh)
CCOC(=O)NN=Cc1cc(C)n(-c2cccc3ccccc23)c1C	none (no result: E coli growth-1, phage Ecoli inh, AddAB inh, Tat transport)
O=C(N/N=C\c1c(O)ccc2ccccc12)c1ccc(O)cc1	none (no result: E coli growth-2)
CCOc1ccc(Cc2onc3c2C(=O)CC(C)(C)C3)cc1OCC	none
O=C(C=Cc1ccc(Cl)cc1)c1ccc([N+](=O)[O-])o1	none (no result: E coli growth-1, phage Ecoli inh, AddAB inh, Tat transport)
O=c1oc2cc(O)ccc2s1	E coli growth-1 10.0 (no result: E coli growth-2)
COc1ccc(NC(=O)CC2C(=O)N(c3cccc(C)c3)C(=O)N2C2CCCCC2)cc1 (stereo not given)	none
O=C(/C=C/Nc1ccccc1)c1ccc(Cl)cc1Cl	none
CNCC(Cc1ccccc1)NCC(CC1CCCCC1)NCCCc1ccccc1 (stereo not given)	E coli growth-2 0.466 (no result: E coli growth-1, phage Ecoli inh, AddAB inh, Tat transport)
CCCCCOc1ccc(Br)cc1CSC(=N)N	E coli growth-2 0.48 (no result: E coli growth-1, AddAB inh)
N#CC(c1ccc(Cl)cc1)c1ccc2c(C(F)(F)F)cc(C(F)(F)F)nc2n1 (stereo not given)	phage Ecoli inh 14.7
Cc1cc(C)c2nc(N=C(N)NC(=O)Nc3ccccc3)nc(C)c2c1	none (no result: E coli growth-1, phage Ecoli inh, AddAB inh, Tat transport)
CCC(=O)NNC(=S)NC(=O)c1ccc(C)cc1	E coli growth-2 0.5
Oc1ccc(F)c2cccnc12	none
CCCC[n+]1ccn(-c2nc3ccccc3nc2[N-]S(=O)(=O)c2ccccc2)c1	none
CC(=O)NNC(=S)NC(=O)c1ccccc1	E coli growth-2 0.4
Oc1ccc2c(c1)oc1cc(O)ccc12	none
Cc1nc2ccccc2n1N=Cc1ccc([N+](=O)[O-])o1	E coli growth-2 0.292 (no result: E coli growth-1, phage Ecoli inh, AddAB inh, Tat transport)
CN1C(=O)C(N=Nc2ccc([N+](=O)[O-])cc2)SC1=S (stereo not given)	E coli growth-2 0.45 (no result: E coli growth-1, AddAB inh)
CCn1cc(C(=O)O)c(=O)c2cc(OC)ccc21	E coli growth-2 0.53
O=C(Oc1cccc2cccnc12)c1cccc([N+](=O)[O-])c1	none
CN(C)C(CO)c1nnc(C(CCC(=O)O)NC(=O)C2CCNCC2)o1 (stereo not given)	none (no result: E coli growth-1, phage Ecoli inh, AddAB inh, Tat transport)
COc1cccc(/C=N/Nc2nccnc2Cl)c1O	none (no result: E coli growth-1, E coli growth-2, AddAB inh)
Cc1c2ccncc2cc2c1[nH]c1ccccc12	E coli growth-2 0.414 (no result: E coli growth-1, AddAB inh)
Cc1ccc(C(=O)Oc2ccc(Cl)c3cccnc23)cc1[N+](=O)[O-]	none
O=C(Oc1ccc(Cl)c2cccnc12)c1cccnc1	E coli growth-2 0.37
O=c1[nH]c(=O)n(C2CC(O)C(CO)O2)cc1F (stereo not given)	E coli growth-2 0.062 (no result: E coli growth-1, phage Ecoli inh, AddAB inh, Tat transport)
Cc1ccc(C(=O)/C=C/NNC(=O)c2ccccc2)cc1	none (no result: E coli growth-1, phage Ecoli inh, AddAB inh, Tat transport)
CCCCNC(=O)NCC(=O)Nc1ccc(F)c(F)c1	none
S=C(NCc1ccccc1Cl)Nc1ccccc1Cl	none
CC12CCC(C(=O)N(CSC(=S)N/N=C\c3ccccc3Cl)C1=O)C2(C)C (stereo not given)	E coli growth-1 10.7 (no result: E coli growth-2)
CNCC(CC1CCCCC1)NCC(Cc1ccccc1)NCCC12CC3CC(CC(C3)C1)C2 (stereo not given)	E coli growth-2 0.06 (no result: E coli growth-1, phage Ecoli inh, AddAB inh, Tat transport)
N=C1C(=Cc2ccc(OC(=O)c3ccc(F)cc3)cc2)C(=O)N=C2SC(N3CCCC3)=NN12	none (no result: E coli growth-1, phage Ecoli inh, AddAB inh, Tat transport)
CC1=C(C(=O)OCC2CCCO2)C(c2coc3ccc(Cl)cc3c2=O)C2=C(CCCC2=O)N1 (stereo not given)	none
